# PubChem BioAssay (NCATS)
# Values joined by “and” are separate entries in the source; they are usually repeats but may differ in a detail not shown here. Equal values may be shown once. Records with an inconclusive call do not appear. Active and inactive are the calls of the source. Unless noted, the call rests on the fitted dose curve; in most records, active means well fitted curve in the direction sought with a large enough effect; inconclusive means small, poorly fitted or top-dose-only effect, or another doubt; inactive means no such curve, though single readings can be large; an effect the other way counts as inactive or inconclusive. Residues, ends and D or L forms follow the SMILES beside them. *: point of attachment. Cbz = O=C(OCc1ccccc1)*
# What was measured:
# [1] = High-throughput drug toxicity screening in the BPDCN cell line Cal-1 (AID 1224825; call rule not given here); details: Cal-1 BPDCN cell viability, qHTS; at 45.8 µM (top of the series) unless noted
# How it was run: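 Exponentially growing Cal-1 cells, 500 per well in phenol red-free RPMI with 10% FBS, were exposed to compounds for 48 h at 37 °C, 5% CO2. Viability was read by CellTiter-Glo luminescence and normalised to DMSO (100%) and 9.2 uM bortezomib (0%).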
# [2] = qHTS assay for measurement of the activity of small molecule inhibitors on Zika virus induced Caspase-3 activity in human iPSC derived neural progenitor cells (hNPCs) (AID 1224857); further: % of control where 0% means no effect; nearly all actives have a fitted effect of over 65% in size
# How it was run: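 Percent inhibition of virus-induced caspase-3/7 luminescence (Caspase-Glo), scaled between uninfected cells and Zika-infected cells. hNPCs received compound 1 hr before ZIKV at 2 FFU/cell, with 6 hours infection at 37 C.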
# [3] = qHTS assay for measurement of the activity of small molecule inhibitors on Zika virus induced Caspase-3 activity in human astrocytoma cells (AID 1224859);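 further: plate controls were ZIKV-infected untreated cells for no effect and uninfected cells for full effect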
# How it was run: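 Luminescent caspase-3/7 read-out (30 min reagent, room temperature) in human SNB-19 cells infected 6 h with ZIKV (2 FFU/cell) after 1 h compound pre-incubation; Data were normalised to uninfected and infected wells.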
# [4] = qHTS Screen of the MIPE 4.0 Collection Against Ewings Sarcoma (RDES) (AID 1259252); further: nearly all actives have a fitted effect of over 35% in size; further: potency means the concentration at half of the fitted maximal effect
# How it was run: (§1)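 Compound titrations go onto adherent log-phase cells 4 h after seeding, incubate 48 h at 37C, then CellTiter-Glo luminescence reports viability relative to DMSO and cell-free controls.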
# [5] = qHTS Screen of the MIPE 4.0 Collection Against Ewings Sarcoma (TC71) (AID 1259253); further: nearly all actives have a fitted effect of over 40% in size; further: potency means the concentration at half of the fitted maximal effect
# How it was run: as §1
# [6] = qHTS Screen of the MIPE 4.0 Collection Against Ewings Sarcoma (EW8) (AID 1259255); further: nearly all actives have a fitted effect of over 35% in size; further: potency means the concentration at half of the fitted maximal effect;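 on viability: 100% = DMSO-treated cells and 0% = medium-only wells without cells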
# How it was run: as §1
# [7] = qHTS Screen of the MIPE 4.0 Collection Against Ewings Sarcoma (TC32) (AID 1259256); further: nearly all actives have a fitted effect of over 45% in size; further: potency means the concentration at half of the fitted maximal effect
# How it was run: as §1
# [8] = P-glycoprotein substrates identified in KB-8-5-11 adenocarcinoma cell line, qHTS therapeutic library screen (AID 1346987); further: nearly all actives have a fitted effect of over 65% in size; further: potency means the concentration at half of the fitted maximal effect
# How it was run: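 KB-8-5-11, a colchicine-selected P-gp-overexpressing KB-3-1 subline, was grown without colchicine for the assay. Cells were seeded at 500 cells/well, dosed in concentration-response and incubated 72 h at 37 degree C, 5% CO2. Viability was read by CellTiter-Glo luminescence.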
# [9] = NS1 protein of Zika virus - qHTS assay to identify small molecule inhibitors in human HEK 293 cells (AID 1347053); further: nearly all actives have a fitted effect of over 55% in size; further: potency means the concentration at half of the fitted maximal effect
# How it was run: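 HEK 293 cells pretreated with compound for 1 h, then infected with ZIKV MR766 (MOI 0.5) for 24 h at 37 C. NS1 detected by TR-FRET with two anti-NS1 antibodies; normalized to uninfected (0%) and infected (100%) wells.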
# [10] = qHTS of pediatric cancer cell lines to identify multiple opportunities for drug repurposing: Primary screen for TC32 cells (AID 1347089); further: nearly all actives have a fitted effect of over 60% in size; further: potency means the concentration at half of the fitted maximal effect
# How it was run: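 In the primary qHTS, MIPE compounds were tested at 11 concentrations (0.78 nM to 46 µM) and NPC compounds at 8 (0.59 nM to 46 µM) on TC32 cells for 48 h. CellTiter-Glo luminescence gave viability.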
# [11] = qHTS of pediatric cancer cell lines to identify multiple opportunities for drug repurposing: Primary screen for SJ-GBM2 cells (AID 1347091); further: potency means the concentration at half of the fitted maximal effect
# How it was run: (§2)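 Eight- or eleven-point concentration series, 48 h treatment at 37 degrees C in growth media; readout CellTiter-Glo luminescence. Potency and efficacy were taken from the concentration-response curves.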
# [12] = qHTS of pediatric cancer cell lines to identify multiple opportunities for drug repurposing: Primary screen for A673 cells (AID 1347092); further: nearly all actives have a fitted effect of over 45% in size; further: potency means the concentration at half of the fitted maximal effect
# How it was run: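 48 h compound exposure, A673, 500-1,000 cells/well, 37 degrees C/5% CO2. MIPE: 11-point, 0.78 nM-46 µM; NPC: 8-point, 0.59 nM-46 µM (final). Readout CellTiter-Glo luminescence after 15 min RT.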
# [13] = qHTS of pediatric cancer cell lines to identify multiple opportunities for drug repurposing: Primary screen for SK-N-MC cells (AID 1347093); further: potency means the concentration at half of the fitted maximal effect
# How it was run: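 Metabolically active cells were quantified by ATP-dependent luminescence (CellTiter-Glo, 15 min at room temperature) following 48 h treatment. Cells had been plated at 500-1,000 per well and settled for 5 h beforehand.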
# [14] = qHTS of pediatric cancer cell lines to identify multiple opportunities for drug repurposing: Primary screen for BT-37 cells (AID 1347094); further: potency means the concentration at half of the fitted maximal effect
# How it was run: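 Cells plated at 500-1,000/well in growth medium, compounds added after 5 h. MIPE tested at 11 points (from 0.78 nM), NPC at 8 points (from 0.59 nM). CellTiter-Glo luminescence after 48 h; concentration-response curves from primary screen.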
# [15] = qHTS of pediatric cancer cell lines to identify multiple opportunities for drug repurposing: Primary screen for DAOY cells (AID 1347090); further: nearly all actives have a fitted effect of over 55% in size; further: potency means the concentration at half of the fitted maximal effect
# How it was run: as §2
smiles,measurement,setting,value
O=C1NC(=O)[C@@H](c2cn3c4c(cccc24)CCC3)[C@H]1c1c[nH]c2ccccc12,viability (% of control),[1],14.9%
same,Potency,[2],inactive
same,Potency,[3],inactive
same,Potency,[4],296 nM (active)
same,Potency,[5],526 nM (active)
same,Potency,[6],235 nM (active)
same,Potency,[7],166 nM (active)
same,Potency,[8],0.469 µM (active)
same,Potency,[9],6620 nM (active)
same,Potency,[10],2340 nM (active)
same,Potency,[11],83.3 nM (active)
same,Potency,[12],235 nM (active)
same,Potency,[13],46.9 nM (active)
same,Potency,[14],2170 nM (active)
CC(C)C[C@@H](C=O)NC(=O)[C@H](CC(C)C)NC(=O)[C@H](CC(C)C)NC(=O)OCc1ccccc1 (Cbz-Leu-Leu-Leu-aldehyde),viability (% of control),[1],4.19%
same,Potency,[2],inactive
same,Potency,[3],inactive
same,Potency,[4],469 nM (active)
same,Potency,[5],590 nM (active)
same,Potency,[6],332 nM (active)
same,Potency,[7],372 nM (active)
same,Potency,[8],5.26 µM (active)
same,Potency,[9],1660 nM (active)
same,Potency,[10],2340 nM (active)
same,Potency,[11],105 nM (active)
same,Potency,[12],235 nM (active)
same,Potency,[13],83.3 nM (active)
COC1=C(OC)C(=O)C(CC=C(C)CCC=C(C)CCC=C(C)CCC=C(C)CCC=C(C)CCC=C(C)CCC=C(C)CCC=C(C)CCC=C(C)CCC=C(C)C)=C(C)C1=O,viability (% of control),[1],111%
same,Potency,[2],inactive
same,Potency,[3],inactive
same,Potency,[4],inactive
same,Potency,[5],inactive
same,Potency,[6],inactive
same,Potency,[7],inactive
same,Potency,[8],inactive
same,Potency,[10],inactive
same,Potency,[15],inactive
same,Potency,[11],inactive
same,Potency,[12],inactive
same,Potency,[13],inactive
C=C1CCC2[C@](C)(CO)C(O)CC[C@]2(C)C1CC=C1C(=O)OCC1O (some centres undefined),viability (% of control),[1],110% [at 92.2 µM]
same,Potency,[2],inactive
same,Potency,[3],inactive
same,Potency,[4],inactive
same,Potency,[5],inactive
same,Potency,[6],inactive
same,Potency,[7],inactive
same,Potency,[8],inactive
same,Potency,[10],inactive
same,Potency,[15],inactive
same,Potency,[11],inactive
same,Potency,[12],inactive
same,Potency,[13],inactive
same,Potency,[14],inactive
CC(C)c1cc(C(C)C)c(CC(=O)NS(=O)(=O)Oc2c(C(C)C)cccc2C(C)C)c(C(C)C)c1,viability (% of control),[1],60.9%
same,Potency,[2],inactive
same,Potency,[3],inactive
same,Potency,[4],7430 nM (active)
same,Potency,[5],743 nM (active)
same,Potency,[6],7430 nM (active)
same,Potency,[7],inactive
same,Potency,[8],7.31 µM (active)
same,Potency,[10],inactive
same,Potency,[11],11800 nM (active)
Cc1cc(O)c2c(c1)C(=O)c1cccc(O)c1C2=O,viability (% of control),[1],94.6%
same,Potency,[2],inactive
same,Potency,[3],inactive
same,Potency,[4],inactive
same,Potency,[5],inactive
same,Potency,[6],inactive
same,Potency,[7],inactive
same,Potency,[8],inactive
same,Potency,[10],inactive
same,Potency,[15],inactive
same,Potency,[11],inactive
same,Potency,[14],inactive
C[C@H]1[C@@H](OC(=O)CCC(=O)O)O[C@@H]2O[C@@]3(C)CC[C@@H]4[C@H](C)CC[C@@H]1[C@@]24OO3,viability (% of control),[1],5.3%
same,Potency,[2],inactive
same,Potency,[3],inactive
same,Potency,[4],1870 nM (active)
same,Potency,[5],1320 nM (active)
same,Potency,[6],1660 nM (active)
same,Potency,[7],9350 nM (active)
same,Potency,[8],16.6 µM (active)
same,Potency,[10],14700 nM (active)
same,Potency,[15],11800 nM (active)
same,Potency,[12],5900 nM (active)
same,Potency,[13],935 nM (active)
same,Potency,[14],3850 nM (active)
O=C(C=CC#Cc1cccc(NS(=O)(=O)c2ccccc2)c1)NO,viability (% of control),[1],3.48%
same,Potency,[2],inactive
same,Potency,[3],inactive
same,Potency,[4],1870 nM (active)
same,Potency,[5],1320 nM (active)
same,Potency,[6],935 nM (active)
same,Potency,[7],833 nM (active)
same,Potency,[8],4.69 µM (active)
same,Potency,[10],7390 nM (active)
same,Potency,[15],2960 nM (active)
same,Potency,[13],590 nM (active)
same,Potency,[14],4850 nM (active)
CN(CC(=O)N(Cc1ccc(C2CCCCC2)cc1)c1ccc(C(=O)O)c(O)c1)S(=O)(=O)c1c(F)c(F)c(F)c(F)c1F,viability (% of control),[1],3.33%
same,Potency,[2],inactive
same,Potency,[3],inactive
same,Potency,[4],18700 nM (active)
same,Potency,[5],8330 nM (active)
same,Potency,[6],9350 nM (active)
same,Potency,[7],6620 nM (active)
same,Potency,[8],inactive
same,Potency,[10],inactive
same,Potency,[11],11800 nM (active)
same,Potency,[12],9350 nM (active)
same,Potency,[13],1480 nM (active)
C[C@@H](Oc1ccc2[nH]nc(C=Cc3cnn(CCO)c3)c2c1)c1c(Cl)cncc1Cl,viability (% of control),[1],6.51%
same,Potency,[2],inactive
same,Potency,[3],inactive
same,Potency,[4],3320 nM (active)
same,Potency,[5],662 nM (active)
same,Potency,[6],418 nM (active)
same,Potency,[7],264 nM (active)
same,Potency,[8],0.332 µM (active)
same,Potency,[9],inactive
same,Potency,[10],18600 nM (active)
same,Potency,[11],418 nM (active)
same,Potency,[12],18700 nM (active)
same,Potency,[13],7430 nM (active)
CC(C)(N)c1ccc(-c2nc3ccccc3nc2-c2ccccc2)cc1,viability (% of control),[1],4.03%
same,Potency,[2],inactive
same,Potency,[3],inactive
same,Potency,[4],26400 nM (active)
same,Potency,[5],26400 nM (active)
same,Potency,[6],20900 nM (active)
same,Potency,[7],23500 nM (active)
same,Potency,[8],418 nM (active) and 23.1 µM (active)
same,Potency,[9],18700 nM (active)
same,Potency,[10],inactive
same,Potency,[12],5900 nM (active)
same,Potency,[13],4690 nM (active)
same,Potency,[14],15300 nM (active)
CC[C@@]1([C@@H]2O[C@@H]([C@H]3O[C@@](O)(CO)[C@H](C)C[C@H]3C)C[C@H]2C)CC[C@H]([C@]2(C)CC[C@]3(C[C@H](O)[C@@H](C)[C@@H]([C@@H](C)[C@@H](OC)[C@H](C)C(=O)O)O3)O2)O1,viability (% of control),[1],65.7% [at 23.2 µM]
same,Potency,[2],inactive
same,Potency,[3],inactive
same,Potency,[4],257 nM (active)
same,Potency,[5],257 nM (active)
same,Potency,[6],162 nM (active)
same,Potency,[7],162 nM (active)
same,Potency,[8],0.911 µM (active)
same,Potency,[9],1290 nM (active)
same,Potency,[10],1610 nM (active)
same,Potency,[11],288 nM (active)
same,Potency,[14],150 nM (active)
C[C@H](NCc1ccc2c(c1)nc(NC(=O)c1ccc(-c3cn[nH]c3)s1)n2CCc1ccccc1)C(C)(C)C,viability (% of control),[1],2.31%
same,Potency,[2],inactive
same,Potency,[3],inactive
same,Potency,[4],2350 nM (active)
same,Potency,[5],1480 nM (active)
same,Potency,[6],2090 nM (active)
same,Potency,[7],2960 nM (active)
same,Potency,[8],2.35 µM (active)
same,Potency,[9],8330 nM (active)
same,Potency,[10],9300 nM (active)
same,Potency,[11],1050 nM (active)
same,Potency,[12],743 nM (active)
same,Potency,[13],1660 nM (active)
